Screens (PubChem)
Rows were chosen to be rich in hits. Some 19% of all compounds tested hit in one or more screens of this group.
Pf growth 48h – Primary qHTS for delayed death inhibitors of the malarial parasite plastid, 48 hour incubation | 310,000 tested, 5.9% active | P. falciparum luciferase growth in erythrocytes, 48 h | Potency, µM (highest dose often 28.7 µM), for the others: at the highest dose activity change, negative = inhibition, hits mostly inhibitors | AID 504832, 2011; further: potency means the concentration at half of the fitted maximal effect; on the % scale 0 is the no-effect control and ±100 the full control effect
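Growth was read as firefly luciferase luminescence after a 48 h, 37 C, 5% CO2 exposure of compounds to reporter-bearing P. falciparum cultures (0.1% parasitemia, 2% hematocrit final) in Albumax-supplemented RPMI 1640.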
Cycloheximide cs – Cycloheximide Counterscreen for Small Molecule Inhibitors of Shiga Toxin; max response, %; cell reporter, cycloheximide protein synthesis inhibition counterscreen; 300,000 tested, 12% active; in the data active means max response mostly above about 13%, no sharp cut-off; inactive means mostly below about 14%; further: read at 38.3 µM for the half of the compounds with a filed dose; 0% is about no effect
Pf growth 96h – Primary qHTS for delayed death inhibitors of the malarial parasite plastid, 96 hour incubation | Potency, µM (titrated, usually from 28.7 µM), for inactives: at the top dose activity change, negative = inhibition, most hits filed as inhibitors | AID 504834, 2011 | P. falciparum luciferase reporter growth, 96 h | 320,000 tested, 6.9% active; further: potency means the concentration at half of the fitted maximal effect; on the % scale 0 is the no-effect control and ±100 the full control effect
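Luminescence readout: decreased luciferase signal marks inhibited growth of reporter-expressing P. falciparum in infected red cells (2% hematocrit, 0.05% parasitemia final), exposed to compound two generations (96 h, 37 C, 5% CO2).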
SARS PLpro yeast – qHTS of Yeast-based Assay for SARS-CoV PLP | S. cerevisiae expressing SARS-CoV PLpro, growth rescue | Potency, µM (titrated, usually from 32.9 µM), inactives show at the top dose activity, positive = growth rescue, actives largely listed as activators | 330,000 tested, 0.19% active | AID 485353, 2010; calls by dose curve; further: potency means the concentration at half of the fitted maximal effect; 0% is about no effect; nearly all actives have a fitted effect of over 55% in size
AMA1-RON2 inh – qHTS for Inhibitors of AMA1-RON; Towards Development of Antimalarial Drug Lead: Primary Screen. AlphaScreen AMA1-biotinylated RON2 peptide binding. Potency, µM (series often up to 58.2 µM), for inactives: at the top dose activity change, negative = inhibition, most hits filed as inhibitors. 360,000 tested, 0.2% active;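 further: potency means the concentration at half of the fitted maximal effect; 0% = vehicle wells and -100% = peptide control; nearly all actives have a fitted effect of over 45% in size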
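AMA1 (3D7) with his tag at 25 nM final met compounds first, then biotinylated RON2 peptide at 25 nM; detection used donor plus acceptor beads, 10 µg/mL apiece, read by AlphaScreen after 30 min at room temperature.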
Shiga inhibitor – A qHTS for Small Molecule Inhibitors of Shiga Toxin; Vero cells, Shiga toxin protein synthesis inhibition reporter; inhibition, % at 38.7 µM; 290,000 tested, 9.2% active; AID 2315, 2010; in the data active means inhibition mostly above about 28%, no sharp cut-off; inactive means mostly below about 43%; further: 0% is about no effect
* marks the source's active call; other numbers are inactive results; u = inconclusive; x = not tested or not shown. Unless noted, the call rests on the fitted dose curve; in most records, active means well fitted curve in the direction sought with a large enough effect; inconclusive means small, poorly fitted or top-dose-only effect, or another doubt; inactive means no such curve, though single readings can be large; an effect the other way counts as inactive or inconclusive.

SMILES	Pf growth 48h	Cycloheximide cs	Pf growth 96h	SARS PLpro yeast	AMA1-RON2 inh	Shiga inhibitor
O=C(CNc1cccc(S(=O)(=O)N2CCCC2)c1)Nc1ccc(F)cc1F	8.3µM*	x	9.3µM*	-1%	-10%	x
COC(=O)CCSCC(=O)N1N=C(c2ccc(Br)cc2)CC1c1cccc(OC)c1OC (stereo not given)	u	9	u	-9%	u	-13
Cc1cccc(C)c1OCc1cc(C(=O)NC2CCC2)no1	u	37*	2%	-7%	9%	37*
COc1ccc(C(=O)NCCc2cc3ccc(C)c(C)c3[nH]c2=O)cc1OC	5%	-8	u	-4%	-11%	-2
O=C(COc1cc(F)ccc1[N+](=O)[O-])Nc1cccc(S(=O)(=O)NC2=NCCC2)c1	-27%	x	30%	1%	-3%	x
O=C(Nc1nc([C@@H]2O[C@H](CO)[C@@H](O)[C@H](O)[C@H]2O)cs1)NC(c1ccccc1)c1ccccc1	x	x	x	x	-2%	x
COC/C=C/C1=CC2=CC(=O)C(C)(OC(=O)c3cnc4ccccc4n3)C(=O)C2=CN1CCOC (stereo not given)	x	x	x	x	0%	x
N#Cc1cnc(SCCc2ccccc2)nc1N	72%	24*	19%	-9%	14%	39*
COc1cccc(C(=O)NCc2ccco2)c1	0%	1	10µM*	1%	0%	-2
c1coc(-c2nnc(NC3=NCCC3)o2)c1	85%	29*	u	-2%	66%	66*
CCCCC1(c2ccc(F)cc2)NC(=O)N(CC(=O)N2CCN(C(=O)c3ccco3)CC2)C1=O (stereo not given)	-14%	4	6.6µM*	-3%	-2%	-12
CCOC(=O)CNc1nc(Cl)nc(Nc2ccc(C)cc2)n1	-15%	8	-3%	-2%	10%	6
Cc1ccc2c(COC(=O)c3cnc(C)cn3)cc(=O)oc2c1	25%	-1	17%	7%	x	3
CN1CCN(C(=O)c2cc3c(s2)-c2ccccc2S(=O)(=O)C3)CC1	20%	7	51%	-3%	-3%	11
CC(C)OP(=O)(Nc1cccc2ccccc12)OC(C)C	u	-2	u	7%	11%	-14
COc1ccccc1/C=C/C(=O)N1CCN(S(=O)(=O)c2cc(C)ccc2C)CC1	15µM*	x	u	3%	0%	x
CN1CCN(c2ccc(NC(=O)c3cccs3)cc2)CC1	79%	32*	u	1%	0%	41
O=c1[nH]c(/C=C/c2ccccc2)c([N+](=O)[O-])c(=O)[nH]1	8%	-3	10µM*	6%	-1%	-12
NNC(=O)c1cc(-c2cccs2)nc2ccccc12	u	1	-19%	-1%	35%	-6
Cc1ccc(NCc2nnc(SCC(=O)Nc3nnc(C)s3)n2C)cc1	9%	5	8%	0%	5%	14
Cc1ccc(C(=O)Oc2ccc(Cl)c3cccnc23)cc1[N+](=O)[O-]	13µM*	10	u	-20%	-19%	-3
COc1cc(-c2c(-c3cccc(C)c3)oc3ccccc23)cc(OC)c1OC	u	0	9.3µM*	1%	-12%	3
C/C(=N\Nc1ccccn1)c1ccc2c(c1)OCO2	142%	44*	73%	3%	6%	72*
CCN(CC)C(=O)C1CCN(Cc2cn(C)nc2-c2ccc(Oc3ccccc3)cc2)CC1	7.4µM*	2	-26%	1%	-4%	19
O=C(COc1ccccc1Br)NC(=O)NC1CCCC1	94%	x	43%	2%	-14%	x
SMILES	Pf growth 48h	Cycloheximide cs	Pf growth 96h	SARS PLpro yeast	AMA1-RON2 inh	Shiga inhibitor
CN(C)N1C(N)=C(C#N)C(c2ccc(Cl)cc2)C2=C1CCCC2=O (stereo not given)	-6%	20	0.74µM*	1%	1%	-5
Cc1nn(-c2ccccc2)c2sc(C(=O)NC3CCCCC3)cc12	u	5	5%	3%	-7%	18
O=C(CCCN1C(=O)/C(=C/c2ccccc2Cl)SC1=S)Nc1cccnc1	u	29*	87%	30%	-17%	42*
FC(F)(F)c1cccc(N2CCc3cn[nH]c32)c1	37%	23*	29%	-37%	-2%	32*
O=c1c2c(nc3nc(CCc4ccccc4)[nH]n13)CCC2	0%	-3	u	0%	-6%	-10
COc1ccc(-c2noc(CNC(=O)c3ccc4c(c3)OCO4)n2)cc1	12%	-3	-22%	-1%	1%	-11
COc1ccc(-c2csc(NC(=O)CSc3nc(SC)ns3)n2)cc1	12%	39*	33%	-27%	-12%	57*
Cn1c(C(=O)NCCc2c[nH]c3ccccc23)cc2sccc21	x	82*	33%	-22%	-20%	89*
Cc1c(C(C)NC(=O)c2cc(COc3cccc4cnccc34)on2)cnn1C (stereo not given)	2%	14	8.3µM*	-4%	5%	13
CC1(C(=O)Nc2ccc3[nH]ncc3c2)CCN1C(=O)Cc1ccc(-c2ccccc2)cc1 (stereo not given)	x	x	x	x	-5%	x
COc1ccc(C(=O)Nc2ccccc2C(=O)Nc2ccccn2)cc1	28%	26*	-6%	-6%	-7%	x
CNC(=S)N/N=C/c1ccc(OCC(=O)Nc2c(C)cc(C)cc2C)c(OC)c1	13µM*	-2	u	-5%	39%	-14
CCOc1ccc2[nH]c(=O)c(CN(CCCN3CCOCC3)C(=O)Nc3ccc(F)cc3)cc2c1	x	x	x	x	-3%	x
Cc1cc(C(N)=O)nn1-c1c(Cl)cc(Cl)cc1Cl	2%	-2	u	1%	1%	-2
O=C(COc1ccc(Cl)cc1Cl)N1CCN(C(=O)c2ccco2)CC1	-15%	-1	47%	1%	-12%	-8
c1ccc(Oc2nc(-c3ccccn3)nc3ccccc23)cc1	1.7µM*	36*	1.3µM*	-4%	55%	35*
CCOC(=O)c1sc2nc3c(cc2c1N)COC(C(C)C)C3 (stereo not given)	158%	57*	142%	8%	19%	157*
CCOC(=O)N1CCN(C(=O)c2ccc(SC)cc2OC)CC1	3%	1	10%	2%	-2%	-15
O=C(NCCc1ccccc1)c1c(F)cccc1F	169%	39*	356%	-1%	-13%	99*
COc1ccc(C(=O)Nc2cc(C)nn2-c2ccc(C)cc2)cc1	-8%	5	-2%	-3%	13%	38
COc1cc(O)c(C(CCN2CCCC(C)C2)c2cc(OC)c(OC)c(OC)c2)c(OC)c1 (stereo not given)	1.3µM*	-7	0.52µM*	0%	50%	-9
CC(CNC(=O)C(=O)NC(C)CCc1ccccc1)Cc1ccccc1 (stereo not given)	-12%	-7	0%	-4%	1%	-27
